High-throughput results (PubChem)
TDP1 inh = qHTS Assay for Inhibitors of Tyrosyl-DNA Phosphodiesterase (TDP1). Tyrosyl-DNA phosphodiesterase 1 (Homo sapiens), Q9NUW8. recombinant TDP1, AlphaScreen DNA substrate cleavage. Potency, µM (titrated, usually from 130 µM), inactives show at the top dose activity change, negative = inhibition, usual class: inhibitors. 350,000 compounds, 0.28% hits; further: potency means the concentration at half of the fitted maximal effect; on the % scale 0 is the no-effect control and ±100 the full control effect; nearly all actives have a fitted effect of over 40% in size
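Recombinant human Tdp1 (E. coli-expressed, 1 nM final) preincubated with compounds 15 min at room temperature, then 5'-biotin/3'-phosphotyrosine-FITC DNA substrate (15 nM final) added for 5 min. AlphaScreen beads (10 ug/ml final) added 10 min; cleavage lowers signal.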
Six1-Eya2 blk = qHTS Assay for Inhibitors of the Six1/Eya2 Interaction. Homeobox protein SIX1 (Homo sapiens) + Protein phosphatase EYA2 (Homo sapiens), …. AlphaScreen GST-Six1/His-Eya2 binding, biochemical; hits give low values. activity change, % (no concentration beside the values). 360,000 compounds, 0.56% hits. AID 651725, 2012; in the data active means activity change below about -65%; inconclusive means mostly about -30% to -63%; further: on the % scale 0 is the no-effect control and ±100 the full control effect
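AlphaScreen luminescence read after one hour at 37 °C in darkness. Pin-transferred compounds met GST-Six1 and His-Eya2 protein (5X stock 250 nM/500 nM) plus glutathione donor and Ni-chelate acceptor beads (5X, 50 ug/mL).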
BAZ2B block = qHTS Assay for Inhibitors of BAZ2B. Bromodomain adjacent to zinc finger domain protein 2B (Homo sapiens), Q9UIF8. Potency, µM (doses to about 114 µM), for the others: at the highest dose activity change, negative = inhibition, usual class: inhibitors. 360,000 compounds, 4.4% hits. AlphaScreen BAZ2B-H3K14Ac peptide displacement. AID 504333, 2011; further: potency means the concentration at half of the fitted maximal effect; on the % scale 0 is the no-effect control and ±100 the full control effect; nearly all actives have a fitted effect of over 60% in size
Target sequence (Q9UIF8 whole entry, looked up, the tested form may be a part): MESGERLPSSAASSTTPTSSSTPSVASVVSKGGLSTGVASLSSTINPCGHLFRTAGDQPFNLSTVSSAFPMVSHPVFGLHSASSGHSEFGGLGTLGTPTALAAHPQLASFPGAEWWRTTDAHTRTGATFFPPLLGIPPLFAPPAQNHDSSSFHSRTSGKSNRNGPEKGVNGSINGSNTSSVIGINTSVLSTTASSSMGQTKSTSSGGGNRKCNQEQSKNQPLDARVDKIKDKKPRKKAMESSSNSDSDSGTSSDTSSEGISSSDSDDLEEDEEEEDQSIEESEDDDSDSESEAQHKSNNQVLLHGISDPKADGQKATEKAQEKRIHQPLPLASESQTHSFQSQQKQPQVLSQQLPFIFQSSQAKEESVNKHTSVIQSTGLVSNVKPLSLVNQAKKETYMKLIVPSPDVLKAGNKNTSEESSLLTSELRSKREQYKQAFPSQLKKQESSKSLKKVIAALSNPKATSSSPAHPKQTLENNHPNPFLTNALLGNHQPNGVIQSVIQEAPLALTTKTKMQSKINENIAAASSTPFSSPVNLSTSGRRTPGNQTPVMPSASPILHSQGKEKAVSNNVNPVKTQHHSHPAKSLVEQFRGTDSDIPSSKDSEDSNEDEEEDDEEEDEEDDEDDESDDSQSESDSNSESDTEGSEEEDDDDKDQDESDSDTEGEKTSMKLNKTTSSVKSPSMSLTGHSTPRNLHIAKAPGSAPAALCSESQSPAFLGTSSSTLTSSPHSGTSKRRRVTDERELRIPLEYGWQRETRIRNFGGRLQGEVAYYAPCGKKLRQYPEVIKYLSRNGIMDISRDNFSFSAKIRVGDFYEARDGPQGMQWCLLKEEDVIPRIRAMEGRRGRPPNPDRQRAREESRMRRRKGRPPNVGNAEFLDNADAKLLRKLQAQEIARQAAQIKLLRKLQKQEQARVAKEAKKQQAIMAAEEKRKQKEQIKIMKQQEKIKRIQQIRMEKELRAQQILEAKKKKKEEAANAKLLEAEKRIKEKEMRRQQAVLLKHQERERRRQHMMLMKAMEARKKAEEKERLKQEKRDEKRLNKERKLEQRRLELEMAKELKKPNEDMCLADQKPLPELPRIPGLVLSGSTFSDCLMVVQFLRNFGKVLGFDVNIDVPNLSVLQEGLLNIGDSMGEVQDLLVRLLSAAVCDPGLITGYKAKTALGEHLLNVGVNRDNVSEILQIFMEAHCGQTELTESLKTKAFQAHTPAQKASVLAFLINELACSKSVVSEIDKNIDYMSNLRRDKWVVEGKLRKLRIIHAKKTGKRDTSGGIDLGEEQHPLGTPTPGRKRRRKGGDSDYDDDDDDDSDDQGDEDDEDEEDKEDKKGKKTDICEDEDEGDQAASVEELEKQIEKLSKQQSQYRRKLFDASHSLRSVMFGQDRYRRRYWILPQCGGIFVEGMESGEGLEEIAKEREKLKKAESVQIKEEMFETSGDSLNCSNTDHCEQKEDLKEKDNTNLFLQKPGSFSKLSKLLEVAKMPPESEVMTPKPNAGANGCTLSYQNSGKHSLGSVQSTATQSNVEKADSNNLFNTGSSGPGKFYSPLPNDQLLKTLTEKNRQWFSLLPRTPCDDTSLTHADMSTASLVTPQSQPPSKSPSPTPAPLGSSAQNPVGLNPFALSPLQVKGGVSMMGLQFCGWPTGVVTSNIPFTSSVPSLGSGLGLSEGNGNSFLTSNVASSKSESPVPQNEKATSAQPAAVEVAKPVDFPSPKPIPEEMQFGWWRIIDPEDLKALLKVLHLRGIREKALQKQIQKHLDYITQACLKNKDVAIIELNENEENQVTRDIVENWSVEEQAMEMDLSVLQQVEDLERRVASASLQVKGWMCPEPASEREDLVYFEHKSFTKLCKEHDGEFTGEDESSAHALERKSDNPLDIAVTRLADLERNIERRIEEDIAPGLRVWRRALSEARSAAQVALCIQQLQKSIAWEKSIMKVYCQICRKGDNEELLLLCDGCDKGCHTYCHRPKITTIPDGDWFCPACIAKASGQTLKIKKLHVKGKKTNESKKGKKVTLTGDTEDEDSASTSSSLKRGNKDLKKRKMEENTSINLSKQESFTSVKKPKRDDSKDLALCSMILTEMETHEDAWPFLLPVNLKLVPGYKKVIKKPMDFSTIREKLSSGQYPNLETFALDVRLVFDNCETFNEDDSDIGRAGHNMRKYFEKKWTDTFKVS
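BAZ2B (50 nM) with biotin-H3(5-23)K14Ac peptide (50 nM) in PBS pH 7.4, 0.01% Tween-20, preformed 30 min, then compound 30 min at room temperature; top concentration 110uM. AlphaScreen streptavidin donor/nickel chelate acceptor beads (10 ug/mL final), 20 min dark, signal read.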
JMJD2A Tudor inh = qHTS Assay for Inhibitors of JMJD2A-Tudor Domain; 390,000 compounds, 4.4% hits; Potency, µM (top dose mostly 114 µM), for the others: at the top dose activity change, negative = inhibition, hits mostly inhibitors; AlphaScreen JMJD2A-Tudor / H3K4me3 peptide binding; Lysine-specific demethylase 4A (Homo sapiens), O75164; further: potency means the concentration at half of the fitted maximal effect; on the % scale 0 is the no-effect control and ±100 the full control effect; nearly all actives have a fitted effect of over 50% in size
HP1b chromo inh = HTS for Inhibitors of HP1-beta Chromodomain Interactions with Methylated Histone Tails | Chromobox protein homolog 1 (Homo sapiens), P83916 | AlphaScreen HP1-beta / biotin-H3K9me3 peptide binding | Potency, µM (top dose mostly 114 µM), without a hit: top-dose activity change, negative = inhibition, usual class: inhibitors | 390,000 compounds, 0.56% hits; further: potency means the concentration at half of the fitted maximal effect; nearly all actives have a fitted effect of over 70% in size
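HP1-beta protein (50 nM final) preincubated 30 min at room temperature with biotinylated H3(1-18)K9me3 peptide (50 nM) in PBS pH 7.4, 0.01% Tween-20, then compound added for 30 min. AlphaScreen streptavidin donor/nickel chelate acceptor beads (10 ug/mL final), 30 min dark, luminescence read.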
CtBP-E1A blk = qHTS Assay for Inhibitors of the CtBP/E1A Interaction. CtBP / adenovirus E1A interaction (AlphaScreen). AlphaScreen GST-E1A/His-CtBP binding, 1536-well; hits give low values. activity change, % (test concentration not listed). 340,000 compounds, 0.49% hits. AID 651724, 2012; in the data active means activity change below about -65%; inconclusive means mostly about -30% to -63%; further: on the % scale 0 is the no-effect control and ±100 the full control effect
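GST-E1A and His-tagged CtBP (125 nM each as 5X stock) were preincubated with pin-transferred compound for 2 h at 37 °C in the dark, then glutathione donor and nickel acceptor beads were added for 1 h before AlphaScreen reading.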
The depositor's hits bear a star; [ ] = dose if it differs, or a comment. Rows were chosen to be rich in hits. Some 5.3% of all compounds tested hit in one or more screens of this group. Unless noted, the call rests on the fitted dose curve; in most records, active means well fitted inhibition curve with a large enough effect; inconclusive means small, poorly fitted or top-dose-only effect; inactive means no such curve, though single readings can be large or run the other way.

What do the screens show for `O=C(c1ccccc1-c1ncc[nH]1)N1CCc2c([nH]c3ccccc23)C1c1ccccn1` (stereo not drawn)?
TDP1 inh: 8%; Six1-Eya2 blk: -10; BAZ2B block: 28µM*; JMJD2A Tudor inh: inconclusive; HP1b chromo inh: -25%; CtBP-E1A blk: inconclusive

Results for CC(C)(C)OC(=O)Cc1nnc(CNC(=O)c2ccccc2)s1 ?
TDP1 inh: 0%; JMJD2A Tudor inh: -4%

Results for CN(CC(=O)NCc1ccccc1)S(=O)(=O)c1ccc2[nH]c3c(c2c1)CCCC3 ?
TDP1 inh: 5%; BAZ2B block: inconclusive; JMJD2A Tudor inh: inconclusive; HP1b chromo inh: 1%

What do the screens show for `COc1ccccc1OCCCOc1cccc(/C=C2\SC(=O)NC2=O)c1`?
Six1-Eya2 blk: 0; BAZ2B block: 79µM*; JMJD2A Tudor inh: 22µM*; HP1b chromo inh: -2%; CtBP-E1A blk: -11

Results for COc1ccc2nc(/N=C\N(C)C)sc2c1 ?
TDP1 inh: -3%; Six1-Eya2 blk: 3; BAZ2B block: 56µM*; JMJD2A Tudor inh: -52%[57.1 µM]; HP1b chromo inh: inconclusive; CtBP-E1A blk: 0

How did O=C(NCSc1ccncn1)c1ccccc1 do in these assays?
TDP1 inh: 4%; Six1-Eya2 blk: -1; BAZ2B block: inconclusive; JMJD2A Tudor inh: 20µM*; HP1b chromo inh: -25%; CtBP-E1A blk: -1

Results for S=c1[nH]nc(-c2cc(-c3ccccc3)n[nH]2)n1/N=C/C=C/c1ccccc1 ?
TDP1 inh: 5%; Six1-Eya2 blk: -9; BAZ2B block: -27%; JMJD2A Tudor inh: inconclusive; HP1b chromo inh: 20%; CtBP-E1A blk: -12

How did S=c1[nH]nc(-c2ccc(Cl)cc2)n1-c1ccc(Cl)cc1 do in these assays?
TDP1 inh: 5%; Six1-Eya2 blk: 7; BAZ2B block: inconclusive; JMJD2A Tudor inh: -29%; HP1b chromo inh: 13%; CtBP-E1A blk: -16

Results for CCOC(=O)c1[nH]c(C)c(CCC(=O)N2CCN(c3cccc(C)c3C)CC2)c1C ?
TDP1 inh: 14%; BAZ2B block: inconclusive; JMJD2A Tudor inh: inconclusive; HP1b chromo inh: 13%[57 µM]

How did CC[n+]1cccc(-c2nc3ccccc3s2)c1 do in these assays?
TDP1 inh: 7%; Six1-Eya2 blk: 2; BAZ2B block: -12%; JMJD2A Tudor inh: -13%; HP1b chromo inh: -12%; CtBP-E1A blk: 9

What do the screens show for `O=C1/C(=C/c2ccncc2)SC(=S)N1Cc1ccccc1`?
TDP1 inh: 11%; Six1-Eya2 blk: -12; BAZ2B block: 11µM*; JMJD2A Tudor inh: 25µM*; HP1b chromo inh: 45µM*; CtBP-E1A blk: -13

How did O=C(CN1C(=O)S/C(=C\C=C\c2ccccc2)C1=O)N1CCCCC1 do in these assays?
TDP1 inh: 4%; Six1-Eya2 blk: -2; BAZ2B block: -20%; JMJD2A Tudor inh: -8%; HP1b chromo inh: 33%; CtBP-E1A blk: 1

How did O=c1[nH]c(=O)c2[nH]c(=S)n(-c3ccccc3)c2[nH]1 do in these assays?
Six1-Eya2 blk: 4; JMJD2A Tudor inh: 40µM*; HP1b chromo inh: -7%; CtBP-E1A blk: 1

What do the screens show for `OC(CN1CCCC(C(F)(F)F)C1)c1ccccc1` (stereo not drawn)?
TDP1 inh: 9%; Six1-Eya2 blk: -5; BAZ2B block: 2%; JMJD2A Tudor inh: -8%; HP1b chromo inh: -2%; CtBP-E1A blk: -4

How did COc1cc(NC(=O)CNC(c2ccccc2)c2ccccc2)cc(OC)c1OC do in these assays?
Six1-Eya2 blk: -7; BAZ2B block: -12%; JMJD2A Tudor inh: -17%; HP1b chromo inh: 7%; CtBP-E1A blk: -7

What do the screens show for `CCN(C(C)=O)c1cnc(C=NNC(N)=S)c2ccccc12`?
Six1-Eya2 blk: -90*; JMJD2A Tudor inh: 56µM*; HP1b chromo inh: 2%; CtBP-E1A blk: inconclusive

How did CC(=NNC(=S)N1CCN(c2ccccn2)CC1)c1nccs1 do in these assays?
Six1-Eya2 blk: -91*; JMJD2A Tudor inh: 13µM*; HP1b chromo inh: inconclusive; CtBP-E1A blk: -94*

How did CC(=O)C1=C(C)NC(SCc2cccc3ccccc23)=C(C#N)C1c1ccco1 (stereo not drawn) do in these assays?
TDP1 inh: 11%; Six1-Eya2 blk: -12; BAZ2B block: -8%; JMJD2A Tudor inh: 10µM*; HP1b chromo inh: 37%; CtBP-E1A blk: -5

Results for COC(=O)Cc1[nH]n(-c2nc3ccccc3s2)c(=O)c1C(C)=Nc1ccc(Cl)cc1 ?
Six1-Eya2 blk: -3; BAZ2B block: 25µM*; JMJD2A Tudor inh: 22µM*; HP1b chromo inh: 7%; CtBP-E1A blk: 0

Results for CCOc1cc(/C=C2/NC(=O)N(CC(=O)Nc3cccc(C)c3)C2=O)ccc1OC ?
TDP1 inh: -2%; Six1-Eya2 blk: -4; BAZ2B block: 1%; JMJD2A Tudor inh: 6%; HP1b chromo inh: 17%; CtBP-E1A blk: 1

Results for C=CCOc1ccc(CN(C)CC(O)COc2cccc3ccccc23)cc1 (stereo not drawn) ?
TDP1 inh: 4%; Six1-Eya2 blk: -8; BAZ2B block: 50µM*; JMJD2A Tudor inh: 0.71µM*; HP1b chromo inh: 35µM*; CtBP-E1A blk: -17

Results for O=c1c(N2CCc3ccccc3C2)csc2ccc(Cl)cc12 ?
TDP1 inh: 4%; BAZ2B block: 0%; JMJD2A Tudor inh: -19%; HP1b chromo inh: 26%[57 µM]

Results for O=C(O)CCCCN1C(=O)/C(=C\c2ccc(OCc3ccccc3)c(OCc3ccccc3)c2)SC1=S ?
TDP1 inh: -14%; Six1-Eya2 blk: inconclusive; BAZ2B block: 32µM*; JMJD2A Tudor inh: 18µM*; HP1b chromo inh: inconclusive; CtBP-E1A blk: -11

Results for COc1ccc(N=Nc2nc3cc(Br)c(Br)cc3n2C)c(OC)c1 ?
TDP1 inh: 5%; Six1-Eya2 blk: inconclusive; BAZ2B block: 35µM*; JMJD2A Tudor inh: 32µM*; HP1b chromo inh: 45µM*; CtBP-E1A blk: 10

Results for CCOc1ccc(-n2nc3ccc(NC(=O)c4ccc(C)cc4C)cc3n2)cc1 ?
TDP1 inh: 5%; BAZ2B block: 1%; JMJD2A Tudor inh: -18%; HP1b chromo inh: 27%
